The text below walks through data of publication PMC7862700, “An all-to-all approach to the identification of sequence-specific readers for epigenetic DNA modifications on cytosine”.

Holding throughout (experiment): DAPPL (digital affinity profiling via proximity ligation, sequencing); 10 mM Tris-HCl pH 7.5, 50 mM NaCl, 1 mM DTT, 4% glycerol, room temperature, 30 min; GST-TFs on glutathione beads, 16-mer random dsDNA library, 0.1% formaldehyde crosslink after washing; high values mean tight binding
For test [1], the target named is T1, FEV (Homo sapiens, UniProt Q99581 1-238).
T1 sequence: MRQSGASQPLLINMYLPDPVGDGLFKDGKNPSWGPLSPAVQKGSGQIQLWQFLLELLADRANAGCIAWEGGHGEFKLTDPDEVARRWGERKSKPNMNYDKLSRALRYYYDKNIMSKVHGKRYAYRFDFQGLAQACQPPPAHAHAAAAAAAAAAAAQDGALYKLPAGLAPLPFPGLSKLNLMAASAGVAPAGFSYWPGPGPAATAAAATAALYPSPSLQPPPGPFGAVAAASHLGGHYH
Particulars: protein: recombinant; tags: N-terminal GST; dsDNA, one strand shown. The method in brief:
(§1)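 Human transcription factors carrying a GST fusion were produced in yeast, bound to glutathione beads, tagged with DNA barcodes and pooled together with a tag-only sample. Each pool was held with 200 nmole of a random double-stranded 16-mer DNA library in Tris/NaCl/DTT/glycerol buffer for 30 min at room temperature, then washed, crosslinked in 0.1% formaldehyde, proximity-ligated with BsaI/T4 ligase (1 h, 37 °C), PCR-amplified and sequenced on an Illumina NextSeq500. Binding signal is the read frequency of each hexamer for a given factor divided by its frequency in the tag-only sample.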

The target in test [2] is ETV5 (Homo sapiens, UniProt P41161 1-510). Particulars: protein: recombinant; tags: N-terminal GST; dsDNA, one strand shown. In outline: as §1
For test [3], the target named is HSF1 (Homo sapiens, UniProt Q00613 1-529). The conditions noted are these: protein: recombinant; tags: N-terminal GST; chain copies: 3; dsDNA, one strand shown. The method in brief: as §1
For test [4], the target named is T2, SPIC (Homo sapiens, UniProt Q8N5J4 1-248).
T2 sequence: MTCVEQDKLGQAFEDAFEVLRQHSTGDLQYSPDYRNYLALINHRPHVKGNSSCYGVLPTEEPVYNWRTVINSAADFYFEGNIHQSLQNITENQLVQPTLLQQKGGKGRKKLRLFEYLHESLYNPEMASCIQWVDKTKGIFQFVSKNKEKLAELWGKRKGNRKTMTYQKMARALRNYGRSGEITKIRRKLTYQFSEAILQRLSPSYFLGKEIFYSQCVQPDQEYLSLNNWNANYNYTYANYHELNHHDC
Particulars: protein: recombinant; tags: N-terminal GST; dsDNA, one strand shown. The method in brief: as §1

Test [5] has as its target ELF4 (Homo sapiens, UniProt Q99607 1-663). The conditions noted are these: protein: recombinant; tags: N-terminal GST; dsDNA, one strand shown. The method in brief: as §1
For test [6], the target named is T3, ELK4 (Homo sapiens, UniProt P28324-2 1-405).
T3 sequence: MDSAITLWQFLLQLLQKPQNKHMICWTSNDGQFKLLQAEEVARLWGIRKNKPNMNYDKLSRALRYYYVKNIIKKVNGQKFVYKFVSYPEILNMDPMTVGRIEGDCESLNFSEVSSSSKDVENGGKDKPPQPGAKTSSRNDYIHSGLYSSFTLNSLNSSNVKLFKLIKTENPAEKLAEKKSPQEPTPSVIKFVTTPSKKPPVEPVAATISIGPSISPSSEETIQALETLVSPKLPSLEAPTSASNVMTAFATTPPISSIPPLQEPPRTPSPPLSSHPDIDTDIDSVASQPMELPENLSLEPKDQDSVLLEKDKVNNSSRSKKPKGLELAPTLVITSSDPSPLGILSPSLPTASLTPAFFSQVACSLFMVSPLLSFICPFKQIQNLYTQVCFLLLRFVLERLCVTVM
Particulars: protein: recombinant; tags: N-terminal GST; dsDNA, one strand shown. The method in brief: as §1

Test [7] concerns the target T4, ETV2 (Homo sapiens, UniProt O00321 1-342).
T4 sequence: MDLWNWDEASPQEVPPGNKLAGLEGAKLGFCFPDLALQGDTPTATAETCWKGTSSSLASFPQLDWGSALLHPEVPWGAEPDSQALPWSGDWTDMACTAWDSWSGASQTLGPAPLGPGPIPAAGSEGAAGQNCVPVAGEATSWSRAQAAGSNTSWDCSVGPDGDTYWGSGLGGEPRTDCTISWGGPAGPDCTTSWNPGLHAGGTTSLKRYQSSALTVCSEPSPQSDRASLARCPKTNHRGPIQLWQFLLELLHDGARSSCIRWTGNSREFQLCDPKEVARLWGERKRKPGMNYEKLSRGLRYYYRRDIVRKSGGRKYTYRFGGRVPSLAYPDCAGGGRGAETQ
Particulars: protein: recombinant; tags: N-terminal GST; dsDNA, one strand shown. The method in brief: as §1

In test [8] the target is T5, ELF3 (Homo sapiens, UniProt P78545 1-371).
T5 sequence: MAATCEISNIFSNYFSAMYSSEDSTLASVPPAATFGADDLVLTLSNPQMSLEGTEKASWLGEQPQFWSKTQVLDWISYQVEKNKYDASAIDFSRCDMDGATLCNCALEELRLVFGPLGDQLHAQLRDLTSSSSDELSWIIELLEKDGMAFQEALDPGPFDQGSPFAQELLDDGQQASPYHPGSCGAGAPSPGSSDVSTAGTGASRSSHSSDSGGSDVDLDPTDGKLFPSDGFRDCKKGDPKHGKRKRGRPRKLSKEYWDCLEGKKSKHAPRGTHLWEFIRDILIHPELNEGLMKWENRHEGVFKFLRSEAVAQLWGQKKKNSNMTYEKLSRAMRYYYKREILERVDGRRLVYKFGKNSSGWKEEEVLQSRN
The conditions noted are these: protein: recombinant; tags: N-terminal GST; dsDNA, one strand shown. In outline:
as §1

Test [9] addresses CRX (Homo sapiens, UniProt O43186 1-299). The conditions noted are these: protein: recombinant; tags: N-terminal GST; dsDNA, one strand shown. In outline: as §1
In test [10] the target is ETV1 (Homo sapiens, UniProt P50549 1-477). Particulars: protein: recombinant; tags: N-terminal GST; dsDNA, one strand shown. The method in brief:
as §1

Test [11] has as its target T6, ERF (Homo sapiens, UniProt P50548 1-548).
T6 sequence: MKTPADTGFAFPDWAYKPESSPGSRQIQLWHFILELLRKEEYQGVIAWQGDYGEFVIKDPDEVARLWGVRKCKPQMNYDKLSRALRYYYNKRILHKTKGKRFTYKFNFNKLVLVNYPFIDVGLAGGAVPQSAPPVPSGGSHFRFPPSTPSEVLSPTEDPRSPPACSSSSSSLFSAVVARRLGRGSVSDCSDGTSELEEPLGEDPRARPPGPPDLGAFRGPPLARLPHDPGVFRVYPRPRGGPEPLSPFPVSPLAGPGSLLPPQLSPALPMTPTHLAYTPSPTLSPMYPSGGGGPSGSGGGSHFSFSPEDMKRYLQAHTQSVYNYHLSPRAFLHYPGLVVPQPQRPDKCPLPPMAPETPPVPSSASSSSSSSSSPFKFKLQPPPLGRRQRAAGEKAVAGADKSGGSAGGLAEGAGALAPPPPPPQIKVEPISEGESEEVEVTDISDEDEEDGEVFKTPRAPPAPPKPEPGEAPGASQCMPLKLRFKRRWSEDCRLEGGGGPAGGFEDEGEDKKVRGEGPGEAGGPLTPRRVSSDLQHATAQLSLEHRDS
Particulars: protein: recombinant; tags: N-terminal GST; dsDNA, one strand shown. In outline:
as §1

For test [12], the target named is T7, ETV3L (Homo sapiens, UniProt Q6ZN32 1-361).
T7 sequence: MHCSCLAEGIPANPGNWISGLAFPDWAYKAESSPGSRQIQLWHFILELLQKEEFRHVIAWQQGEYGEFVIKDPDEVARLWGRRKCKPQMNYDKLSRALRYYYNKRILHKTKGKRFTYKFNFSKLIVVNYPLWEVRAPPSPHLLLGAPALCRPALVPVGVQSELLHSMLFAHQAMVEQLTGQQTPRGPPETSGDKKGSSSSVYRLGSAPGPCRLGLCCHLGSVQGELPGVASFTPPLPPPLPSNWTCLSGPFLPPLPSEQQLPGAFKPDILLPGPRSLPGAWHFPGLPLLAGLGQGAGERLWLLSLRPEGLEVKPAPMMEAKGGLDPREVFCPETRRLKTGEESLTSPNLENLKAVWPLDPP
The conditions noted are these: protein: recombinant; tags: N-terminal GST; dsDNA, one strand shown. In outline:
as §1

For test [13], the target named is T8, ETS2 (Homo sapiens, UniProt P15036 1-469).
T8 sequence: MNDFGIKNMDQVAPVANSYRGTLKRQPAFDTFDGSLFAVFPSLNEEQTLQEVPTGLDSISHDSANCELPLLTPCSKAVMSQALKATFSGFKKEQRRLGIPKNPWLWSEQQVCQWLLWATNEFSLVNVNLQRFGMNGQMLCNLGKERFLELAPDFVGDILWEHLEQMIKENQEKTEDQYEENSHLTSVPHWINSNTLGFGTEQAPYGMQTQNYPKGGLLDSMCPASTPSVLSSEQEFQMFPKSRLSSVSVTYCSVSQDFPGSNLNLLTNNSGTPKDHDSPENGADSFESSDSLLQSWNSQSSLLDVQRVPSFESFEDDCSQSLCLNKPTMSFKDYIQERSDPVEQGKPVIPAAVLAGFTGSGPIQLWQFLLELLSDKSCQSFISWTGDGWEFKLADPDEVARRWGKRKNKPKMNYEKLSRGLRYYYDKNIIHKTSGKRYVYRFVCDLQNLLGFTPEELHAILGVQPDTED
The conditions noted are these: protein: recombinant; tags: N-terminal GST; dsDNA, one strand shown. The method in brief:
as §1

Test [14] deals with T9, SPDEF (Homo sapiens, UniProt O95238 1-335).
T9 sequence: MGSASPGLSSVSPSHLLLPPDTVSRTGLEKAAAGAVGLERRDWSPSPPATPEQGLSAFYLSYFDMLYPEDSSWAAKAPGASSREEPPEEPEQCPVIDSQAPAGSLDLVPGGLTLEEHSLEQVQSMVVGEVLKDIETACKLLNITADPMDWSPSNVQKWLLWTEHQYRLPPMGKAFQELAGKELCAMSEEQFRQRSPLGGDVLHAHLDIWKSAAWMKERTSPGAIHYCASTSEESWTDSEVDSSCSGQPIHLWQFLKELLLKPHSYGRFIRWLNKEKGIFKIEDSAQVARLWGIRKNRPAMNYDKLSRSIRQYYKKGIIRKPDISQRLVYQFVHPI
The conditions noted are these: protein: recombinant; tags: N-terminal GST; dsDNA, one strand shown. In outline: as §1

The target of test [15] is T10, ETV7 (Homo sapiens, UniProt Q9Y603 1-341).
T10 sequence: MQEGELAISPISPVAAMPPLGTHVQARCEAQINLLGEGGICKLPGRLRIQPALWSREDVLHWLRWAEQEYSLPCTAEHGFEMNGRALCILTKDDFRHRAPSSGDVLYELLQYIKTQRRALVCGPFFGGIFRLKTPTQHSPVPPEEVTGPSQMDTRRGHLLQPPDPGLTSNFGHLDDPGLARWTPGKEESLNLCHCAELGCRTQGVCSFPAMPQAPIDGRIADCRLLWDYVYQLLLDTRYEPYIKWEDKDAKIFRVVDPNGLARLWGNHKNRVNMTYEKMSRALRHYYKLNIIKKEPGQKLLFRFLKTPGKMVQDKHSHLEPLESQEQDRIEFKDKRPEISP
Particulars: protein: recombinant; tags: N-terminal GST; dsDNA, one strand shown. In outline: as §1

The target of test [16] is T11, ELF5 (Homo sapiens, UniProt Q9UKW6-2 1-255).
T11 sequence: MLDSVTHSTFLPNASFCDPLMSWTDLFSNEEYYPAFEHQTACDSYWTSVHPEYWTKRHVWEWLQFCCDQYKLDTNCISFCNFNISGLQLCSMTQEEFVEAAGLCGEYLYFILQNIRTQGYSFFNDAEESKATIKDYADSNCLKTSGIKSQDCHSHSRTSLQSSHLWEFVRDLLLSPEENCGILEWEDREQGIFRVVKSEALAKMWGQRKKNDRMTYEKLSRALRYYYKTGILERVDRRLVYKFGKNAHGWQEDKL
Particulars: protein: recombinant; tags: N-terminal GST; dsDNA, one strand shown. In outline: as §1

Test [17] concerns the target T12, ETV3 (Homo sapiens, UniProt P41162-2 1-143).
T12 sequence: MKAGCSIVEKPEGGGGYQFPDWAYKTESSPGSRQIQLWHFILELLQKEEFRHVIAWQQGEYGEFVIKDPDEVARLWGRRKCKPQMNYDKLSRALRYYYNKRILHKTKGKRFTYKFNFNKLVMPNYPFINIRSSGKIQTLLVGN
Particulars: protein: recombinant; tags: N-terminal GST; dsDNA, one strand shown. The method in brief: as §1

Test [18] has as its target ETV6 (Homo sapiens, UniProt P41212 1-452). Particulars: protein: recombinant; tags: N-terminal GST; dsDNA, one strand shown. The method in brief:
as §1

ETV6, sequence (P41212 whole entry): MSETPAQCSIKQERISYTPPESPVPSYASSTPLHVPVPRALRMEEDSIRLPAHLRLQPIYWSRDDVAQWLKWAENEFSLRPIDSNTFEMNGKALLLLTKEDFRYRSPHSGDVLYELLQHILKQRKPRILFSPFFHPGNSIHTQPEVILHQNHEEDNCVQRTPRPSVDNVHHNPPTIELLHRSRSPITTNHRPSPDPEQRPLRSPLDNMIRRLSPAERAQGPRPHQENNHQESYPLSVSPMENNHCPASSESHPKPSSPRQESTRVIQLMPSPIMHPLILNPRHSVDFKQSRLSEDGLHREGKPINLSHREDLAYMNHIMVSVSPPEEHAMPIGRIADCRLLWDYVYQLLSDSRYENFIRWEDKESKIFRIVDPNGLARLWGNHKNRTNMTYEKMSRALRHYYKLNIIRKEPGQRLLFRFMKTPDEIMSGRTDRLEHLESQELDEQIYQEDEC
ETV5, sequence (P41161 whole entry): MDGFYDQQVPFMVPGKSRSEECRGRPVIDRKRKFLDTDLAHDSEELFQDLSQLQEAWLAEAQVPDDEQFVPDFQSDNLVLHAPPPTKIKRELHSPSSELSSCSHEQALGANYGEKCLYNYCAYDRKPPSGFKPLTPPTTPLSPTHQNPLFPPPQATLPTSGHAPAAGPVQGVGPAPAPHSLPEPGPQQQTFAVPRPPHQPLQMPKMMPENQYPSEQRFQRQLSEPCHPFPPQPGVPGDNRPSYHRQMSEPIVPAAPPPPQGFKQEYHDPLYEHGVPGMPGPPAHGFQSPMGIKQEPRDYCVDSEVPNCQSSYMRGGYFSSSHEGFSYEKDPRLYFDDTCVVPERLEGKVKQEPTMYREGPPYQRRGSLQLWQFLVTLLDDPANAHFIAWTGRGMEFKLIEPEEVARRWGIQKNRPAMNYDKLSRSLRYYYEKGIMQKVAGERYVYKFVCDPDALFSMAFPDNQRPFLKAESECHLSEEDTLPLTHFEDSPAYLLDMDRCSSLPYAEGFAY
ELF4, sequence (Q99607 whole entry): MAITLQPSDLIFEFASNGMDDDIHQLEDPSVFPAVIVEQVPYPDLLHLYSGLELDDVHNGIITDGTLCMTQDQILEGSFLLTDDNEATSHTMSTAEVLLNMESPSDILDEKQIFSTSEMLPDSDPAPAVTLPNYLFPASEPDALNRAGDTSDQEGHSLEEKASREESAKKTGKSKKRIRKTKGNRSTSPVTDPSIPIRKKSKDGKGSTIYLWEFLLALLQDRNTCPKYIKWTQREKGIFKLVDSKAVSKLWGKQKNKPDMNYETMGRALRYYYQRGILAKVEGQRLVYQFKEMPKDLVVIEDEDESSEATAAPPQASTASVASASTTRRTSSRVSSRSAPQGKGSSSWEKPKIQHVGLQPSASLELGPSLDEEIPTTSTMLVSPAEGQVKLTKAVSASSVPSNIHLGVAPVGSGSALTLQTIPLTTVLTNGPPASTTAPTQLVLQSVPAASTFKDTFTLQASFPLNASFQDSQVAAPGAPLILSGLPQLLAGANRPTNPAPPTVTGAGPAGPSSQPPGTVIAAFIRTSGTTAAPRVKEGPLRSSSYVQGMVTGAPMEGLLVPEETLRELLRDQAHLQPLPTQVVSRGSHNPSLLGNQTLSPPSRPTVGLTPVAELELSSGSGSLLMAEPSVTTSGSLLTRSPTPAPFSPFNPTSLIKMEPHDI
CRX, sequence (O43186 whole entry): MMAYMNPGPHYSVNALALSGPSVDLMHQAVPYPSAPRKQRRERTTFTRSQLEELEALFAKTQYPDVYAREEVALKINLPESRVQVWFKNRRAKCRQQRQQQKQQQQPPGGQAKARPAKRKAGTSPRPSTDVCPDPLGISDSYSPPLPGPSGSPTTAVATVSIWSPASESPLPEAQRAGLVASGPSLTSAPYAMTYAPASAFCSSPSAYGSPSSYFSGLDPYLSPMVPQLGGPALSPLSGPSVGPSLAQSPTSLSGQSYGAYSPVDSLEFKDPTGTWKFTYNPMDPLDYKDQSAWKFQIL
ETV1, sequence (P50549 whole entry): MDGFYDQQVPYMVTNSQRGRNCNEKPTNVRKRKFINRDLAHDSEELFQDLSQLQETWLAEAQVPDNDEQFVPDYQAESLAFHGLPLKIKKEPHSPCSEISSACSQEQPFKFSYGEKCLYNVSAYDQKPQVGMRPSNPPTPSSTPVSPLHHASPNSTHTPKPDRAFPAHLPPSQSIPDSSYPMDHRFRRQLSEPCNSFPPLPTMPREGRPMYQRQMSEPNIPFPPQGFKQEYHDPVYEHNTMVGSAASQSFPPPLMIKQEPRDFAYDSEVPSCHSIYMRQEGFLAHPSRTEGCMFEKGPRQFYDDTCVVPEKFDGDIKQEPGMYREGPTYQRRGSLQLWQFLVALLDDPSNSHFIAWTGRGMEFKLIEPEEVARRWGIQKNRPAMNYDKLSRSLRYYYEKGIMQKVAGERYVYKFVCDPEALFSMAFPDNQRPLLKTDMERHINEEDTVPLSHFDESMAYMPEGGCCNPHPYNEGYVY
HSF1, sequence (Q00613 whole entry): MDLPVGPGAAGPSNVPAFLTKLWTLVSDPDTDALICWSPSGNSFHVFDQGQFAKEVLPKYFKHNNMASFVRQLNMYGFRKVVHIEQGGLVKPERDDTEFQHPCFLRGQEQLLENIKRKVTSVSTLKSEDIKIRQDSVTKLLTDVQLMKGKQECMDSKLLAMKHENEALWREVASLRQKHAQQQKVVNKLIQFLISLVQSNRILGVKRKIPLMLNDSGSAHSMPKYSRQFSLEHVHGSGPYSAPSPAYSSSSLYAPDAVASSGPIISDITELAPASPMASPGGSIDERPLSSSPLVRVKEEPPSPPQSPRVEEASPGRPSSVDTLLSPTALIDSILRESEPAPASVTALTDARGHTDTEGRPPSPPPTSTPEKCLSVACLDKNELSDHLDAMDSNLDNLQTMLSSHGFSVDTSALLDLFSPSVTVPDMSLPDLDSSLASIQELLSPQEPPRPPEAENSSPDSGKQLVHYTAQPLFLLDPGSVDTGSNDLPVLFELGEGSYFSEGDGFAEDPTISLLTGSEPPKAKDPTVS

On to ACTAAA, for which the binding signal in test [1] was 1.24 fold enrichment (6-mer frequency, TF over GST control); in test [2] it was 1.24 fold enrichment (6-mer frequency, TF over GST control); in test [3] it was 1.37 fold enrichment (6-mer frequency, TF over GST control); in [4], 1.14 fold enrichment (6-mer frequency, TF over GST control); in [5], 1.31 fold enrichment (6-mer frequency, TF over GST control); in [6], 1.4 fold enrichment (6-mer frequency, TF over GST control). In addition, the binding signal in test [7] is 1.24 fold enrichment (6-mer frequency, TF over GST control); in [8] it was 1.33 fold enrichment (6-mer frequency, TF over GST control); in [9], 1.6 fold enrichment (6-mer frequency, TF over GST control); in [10], 1.31 fold enrichment (6-mer frequency, TF over GST control); in test [11], 1.27 fold enrichment (6-mer frequency, TF over GST control); in test [12] it was 1.32 fold enrichment (6-mer frequency, TF over GST control). Besides, the binding signal in test [13] was 1.3 fold enrichment (6-mer frequency, TF over GST control); in test [14], 1.25 fold enrichment (6-mer frequency, TF over GST control); in test [15], 1.24 fold enrichment (6-mer frequency, TF over GST control); in test [16], 1.28 fold enrichment (6-mer frequency, TF over GST control); in test [17] it was 1.21 fold enrichment (6-mer frequency, TF over GST control); in [18], 1.28 fold enrichment (6-mer frequency, TF over GST control).
